About 31,000 (8.9%) of roughly 350,000 compounds were called active. Not shown: some 15% with an inconclusive outcome. The sample holds actives, similar compounds and a random draw of the others, so the mix is not that of the screen. Values without a mark were called inactive. Calls come from the whole dose curve; as a rule, active = well fitted inhibition curve with a large enough effect; inconclusive = small, poorly fitted or top-dose-only effect; inactive = no such curve, though single readings can be large or run the other way.
Target: Histone-lysine N-methyltransferase EHMT2 (Homo sapiens) (UniProt Q96KQ7)
Sequence (Q96KQ7 913-1193 limits assumed): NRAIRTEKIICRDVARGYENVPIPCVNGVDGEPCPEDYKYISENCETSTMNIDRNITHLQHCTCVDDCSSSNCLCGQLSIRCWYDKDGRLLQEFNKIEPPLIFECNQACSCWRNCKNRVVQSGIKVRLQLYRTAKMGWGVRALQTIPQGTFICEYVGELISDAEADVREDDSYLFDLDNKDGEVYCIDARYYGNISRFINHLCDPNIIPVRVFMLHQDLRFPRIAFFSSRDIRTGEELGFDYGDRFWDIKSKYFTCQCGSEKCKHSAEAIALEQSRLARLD
Experiment: qHTS Assay for Inhibitors of Histone Lysine Methyltransferase G9a; note: nearly all actives have a fitted effect of over 75% in size
Conditions: G9a H3K9 monomethylation, AlphaScreen, 2 h; series mostly up to 59 µM; activity, negative = inhibition: at the top concentration
Method in brief: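 Quantitative HTS format: methyltransferase activity on a biotin-tagged H3K9 peptide is measured by AlphaScreen, using a rabbit anti-monomethyl-H3K9 antibody with streptavidin donor and anti-IgG acceptor beads. Final levels are 20 nM enzyme, 500 nM peptide, 20 uM SAM; 2 h RT.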
% is set by controls: 0 for no effect and ±100 for the full control effect; potency is the fitted concentration of half-maximal effect.

Structure (SMILES)	activity, negative = inhibition	Potency
Cc1cc(C)c(-c2csc(NC(=O)CCCc3nc4ccccc4c(=O)[nH]3)n2)c(C)c1	–	50.1 µM (active)
CSc1ccc(Cl)c(C(=O)OCC(=O)N2CCNC2=O)c1	11.9% [at 12.7 µM]	–
COc1ccc(C(=O)CC(=O)c2ccc(C)cc2)c(O)c1	28.4% [at 102 µM]	–
COC(=O)c1sc(=S)n(-c2ccc(Cl)cc2)c1C	-36.4%	–
COc1ccc(-c2cn3ccc(C)cc3n2)cc1	-10% [at 102 µM]	–
COc1ccc(CCNC(=O)c2c3c(nc4ccccc24)C(=O)N(C2CCCCC2)C3)cc1OC	9.2%	–
Cc1nc(N)sc1N=Nc1c(C)n(C)n(-c2ccccc2)c1=O	-3.39% [at 12.7 µM]	–
Oc1c(CN2CCCC2)cc(COCc2ccccc2)c2cccnc12	-18% [at 12.7 µM]	–
CCN(C(=O)Cn1cc(S(=O)(=O)N2CCN(c3ccccc3F)CC2)c2ccccc2c1=O)c1ccc(C)c(C)c1	-32.2%	–
Cc1ccc2nc(/C(C#N)=C/c3ccccc3F)[nH]c2c1	4.4%	–
N#Cc1cccc(CSc2ncnc(N)n2)c1	-30.5% [at 2.33 µM]	–
S=c1[nH]nc(NCCc2ccccc2)s1	–	0.316 µM (active)
COc1ccc(OCC(=O)Nc2cccc(C(=O)OCc3cc(=O)n4nc(C)sc4n3)c2)cc1	24.7%	–
CC(C(=O)Nc1ccc(O)c(C(=O)O)c1)N1C(=O)/C(=C/c2cccs2)SC1=S (stereo not given)	–	35.5 µM (active)
COc1cccc(C(=O)NCC(=O)OCc2cc(=O)n3ccsc3n2)c1	4.14%	–
CC(NC(=O)c1ccccc1F)c1cccc2ccccc12 (stereo not given)	0% [at 2.33 µM]	–
O=C(CSc1n[nH]c(-c2cccs2)n1)N1CCCCC1	-2.34% [at 2.33 µM]	–
COC(=O)C1=C(C)Nc2ncnn2C1c1ccco1 (stereo not given)	3.2% [at 12.7 µM]	–
Cc1n[nH]c(=O)n1-c1ccc(C(C)C)cc1	50.3% [at 102 µM]	–
COc1ccc(-c2cc(C(=O)N3CCN(Cc4ccc5c(c4)OCO5)CC3)on2)cc1OC	-12.3% [at 102 µM]	–
Cc1ccc(CSc2oc(-c3cccs3)nc2S(=O)(=O)c2ccc(C)cc2)cc1	-0.9%	–
COc1ccc(OC)c(-n2nnc3c(sc4nc(C)c(Br)c(C)c43)c2=O)c1	-25.7%	–
Cc1ccc(-c2nnc3c4ccccc4c(C)nn23)cc1NC(=O)c1cccc(Br)c1	6.92%	–
CC(C)(C)N1C(=O)[C@H]2[C@@H](c3ccc(Br)cc3)N3C(=O)N(c4cccc(Cl)c4)C(=O)[C@@]3(C)[C@H]2C1=O	-8.49% [at 2.33 µM]	–
CC(=O)N1CCN(c2ccc(NCc3ccc(C(C)C)cc3)cc2)CC1	–	14.1 µM (active)

Structure (SMILES)	activity, negative = inhibition	Potency
Cc1ccc(-n2c(C)cc(/C=N/Nc3ccc([N+](=O)[O-])cn3)c2C)c(C)c1	-11.9%	–
COc1ccc(-n2c(SCC(=O)Nc3ccc(Cl)c(C)c3)nc3n[nH]c(C)c3c2=N)cc1	8.7%	–
CCc1ccc(Nc2nnc(SCC(=O)c3ccc4c(c3)NC(=O)CO4)s2)cc1	–	15.8 µM (active)
CCCOC(=O)Nc1sc2c(c1C(=O)OCC)CCC2	18% [at 102 µM]	–
CC1CN(CC(=O)NC(C)c2ccccc2)CC(C)O1 (stereo not given)	-10.2% [at 102 µM]	–
Cc1c(C)c2ccc(OCC(=O)N3CCC(C(=O)O)CC3)c(C)c2oc1=O	-7.73% [at 102 µM]	–
Cc1n[nH]c(=O)n1-c1ccc(Oc2ccccc2)cc1	106%	–
Cc1ccc(-n2ncc(C(=O)N(C)Cc3ccccc3)c2-n2cccc2)cc1	-21.6%	–
Cc1cccc(C)c1-n1c(C)cc(/C=C2\C(=O)NN(c3ccccc3)C2=O)c1C	–	15.8 µM (active)
Cc1c(Cl)cccc1NC(=O)C1CCCN(C(=O)c2cnn(-c3ccccc3)c2-n2cccc2)C1 (stereo not given)	-2.57%	–
CC1CCN(C(=S)c2cccc([N+](=O)[O-])c2)CC1	–	35.5 µM (active)
C/C(=C/c1ccccc1)C(=O)N1CCN(c2ccccc2)CC1	-3.56% [at 102 µM]	–
Cc1ccccc1N1CC(C(=O)Nc2ccc(S(=O)(=O)N3CCCC3)cc2)CC1=O (stereo not given)	20.1% [at 2.33 µM]	–
COc1ccc(CCNc2nc(-c3ccc(F)cc3)cc(C(F)(F)F)n2)cc1OC	24.8%	–
Cc1cc2nc(C)n(CCCNC(=O)Nc3ccccc3)c2cc1C	11.2%	–
COc1cccc(C2=CC(=O)C[C@H](c3ccc(F)cc3)C2)c1OC	-9.38% [at 0.501 µM]	–
O=C(NCc1ccncc1)C1CCCN(S(=O)(=O)c2ccc(Br)cc2)C1 (stereo not given)	-5.72% [at 102 µM]	–
CC(Sc1sc(=S)sc1SC(C)C(=O)O)C(=O)O (stereo not given)	–	50.1 µM (active)
COc1cccc(NC(=O)NCCN2CCCCC2)c1	11.8% [at 102 µM]	–
Cc1cccc(N=C2NN=C(c3c[nH]c4ccccc34)CS2)c1	-32.2%	–
O=C(c1ccc(Cl)nc1)N1CCN(S(=O)(=O)c2ccc3c(c2)OCCO3)CC1	-21.6% [at 12.7 µM]	–
CN1CCN(CCC(=O)N/N=C/C=C2\N(C)c3ccccc3C2(C)C)CC1	–	31.6 µM (active)
O=C(COc1ccccc1F)Nc1ccc(C(=O)OCc2cc(=O)n3nc(C4CC4)sc3n2)cc1	7.25%	–
COc1ccc(OCc2ccc(-c3nc4ccccc4c(=O)n3N)o2)cc1	14.4% [at 2.33 µM]	–
Cc1cccc(-n2ncc(C(=O)N3CCN(c4ccc(Cl)cc4)CC3)c2C2CCN(C(=O)OC(C)(C)C)CC2)c1	-31.9%	–

Structure (SMILES)	activity, negative = inhibition	Potency
CCc1ccc(S(=O)(=O)Nc2ccc(C)c(NS(C)(=O)=O)c2)cc1	-16.3% [at 102 µM]	–
Fc1ccc(CSc2nc(NCc3ccccc3)c3ccccc3n2)cc1	1.81%	–
COc1ccc(NC(=O)CCNS(=O)(=O)c2ccc3c(c2)CCCC(=O)N3)cc1Cl	-13.5%	–
C=CCN(CC=C)CCOc1ccccc1[N+](=O)[O-]	–	17.8 µM (active)
CN(Cc1ccccc1)C(=O)CSc1nc2ccccc2[nH]1	2.4%	–
O=c1c(-c2ccccc2)cnc2n1CCS2	20.8% [at 12.7 µM]	–
CCC(Sc1nc2n[nH]c(C)c2c(=N)n1-c1ccccc1Cl)C(=O)N(CC)CC (stereo not given)	20.7%	–
CC(=O)c1sc(N)nc1C	-2.73% [at 2.33 µM]	–
COc1ccccc1NC(=O)c1ccc(N2CC3CC(C2)c2cccc(=O)n2C3)c(NC(=O)c2cccnc2)c1 (stereo not given)	–	15.8 µM (active)
Cc1ccc(NC(=O)CN(C)C(=O)c2cccc(S(=O)(=O)N3CCCC3)c2)cc1	-8.22%	–
CC(C)(C)c1ccc(C(=O)NCC(c2ccc(Cl)cc2)N2CCOCC2)cc1 (stereo not given)	-35.7%	–
Cc1ccc(CN2CCN(Cc3cn(C)nc3-c3ccccc3)CC2CCO)o1 (stereo not given)	2.66% [at 102 µM]	–
O=C(Nc1cccc(S(=O)(=O)N2CCCCC2)c1)c1ccc2c(c1)OCO2	–	1 µM (active)
Cc1cc(N2CCN(c3cccc(C(F)(F)F)c3)CC2)n2nc(-c3ccccc3)nc2n1	-4.4%	–
O=C(O)c1ccccc1-c1ccccc1C(=O)Nc1cccc2ccccc12	8.04%	–
COC(=O)c1ccccc1NC(=O)C(Cc1ccccc1)N1Cc2ccccc2C1=O (stereo not given)	-33.9%	–
CCOc1ccc(CNC(=O)c2ccc(CS(=O)c3ccccc3)o2)cc1 (stereo not given)	-27.7%	–
O=C(NCC12CC3CC(CC(C3)C1)C2)c1cc2nc(-c3ccccc3)cc(C(F)(F)F)n2n1	-1.06%	–
Cc1ccc(C(=O)NCCNC(=O)c2ccccc2)cc1	26.4%	–
CCOc1ccc(NC(=O)c2ncoc2-c2ccco2)cc1	7.16%	–
O=C(NCc1cccnc1)c1cc(S(=O)(=O)N2CCOCC2)c(Cl)cc1Cl	-2.17% [at 2.33 µM]	–
C=CCn1c(SCc2ccc(C(=O)NCCO)cc2)nc2ccccc2c1=O	-5.22% [at 102 µM]	–
O=C(CCn1c(=S)[nH]c2cc3c(cc2c1=O)OCO3)NCc1ccc(Cl)cc1	53.9%	–
COc1cc2c(cc1OC)C(c1ccncc1)CC(=O)N2 (stereo not given)	-34% [at 2.33 µM]	–
O=C(CN1C(=O)COc2ccc(S(=O)(=O)N3CCOCC3)cc21)N1CCN(c2cccc(Cl)c2)CC1	-5.56%	–

Structure (SMILES)	activity, negative = inhibition	Potency
Cn1c(CC(=O)Nc2ccc(F)cc2)nnc1SCC(=O)NC1CCCCC1	2.6%	–
CCOC(=O)c1ccc(NC(=O)c2ccc(NC(=O)C3CCCO3)cc2)cc1 (stereo not given)	10.1% [at 102 µM]	–
CCOC(=O)c1c(NC(C)=O)c2c3c(sc2n1Cc1c(C)cc(C)cc1C)CCCC3	-2.13%	–
Cc1ccnc(NC(=O)CNC(=O)c2ccccc2)c1	-3.79% [at 102 µM]	–
O=C(O)CCc1nc2cc(Cl)ccc2n(Cc2ccccc2)c1=O	–	50.1 µM (active)
CSC(=S)N/N=C/c1c[nH]c2ccccc12	-9.3%	–
Cc1cc2nc3n(c2cc1C)CC1CC(C(=O)NCCC(C)C)N(C)C31 (stereo not given)	5.1% [at 12.7 µM]	–
O=S(=O)(NCCCCCCNS(=O)(=O)c1c(F)cccc1F)c1ccc2c(c1)OCCO2	21.9% [at 2.33 µM]	–
CN(C)CCCNC(=O)c1ccc2[nH]c3ccccc3c2c1	38.1% [at 0.501 µM]	–
COc1ccc(-c2c(-c3cc(OC)cc(OC)c3)n(C)c3ccc(-c4ccn[nH]4)cc23)cc1	2.71% [at 0.501 µM]	–
CCOC(=O)CNC(=O)CSc1nnc(-c2cccc(OC)c2)n1CC	–	50.1 µM (active)
Cc1cc(C)c(-c2n[nH]c3c2C(c2ccccc2F)N(CCO)C3=O)c(O)c1 (stereo not given)	19.7%	–
COc1ccc(CNC(=O)CS(=O)Cc2nc(-c3cccc(C)c3)oc2C)cc1 (stereo not given)	-38.3%	–
COc1ccc2oc(-c3ccc(C)c(NC(=O)c4sc5ccccc5c4Cl)c3)nc2c1	-23.3%	–
COc1cc2c(cc1OC)C(/C=C/c1ccco1)=NCC2	–	50.1 µM (active)
O=C(N/N=C/c1cc(Cl)cc([N+](=O)[O-])c1O)C(O)(c1ccccc1)c1ccccc1	–	28.2 µM (active)
CCn1ccnc1CN1CCCC(C(=O)c2ccc3c4c(cccc24)CC3)C1 (stereo not given)	–	35.5 µM (active)
O=C(Oc1ccc(F)cc1)N1CCOCC1	21.7%	–
Cc1cccc(C)c1NC(=O)C1(C)c2cccc[n+]2CC(=O)N1Cc1cccs1 (stereo not given)	–	14.1 µM (active)
COc1ccc(CN2CCCC(CNC(=O)c3ccc(F)cc3)C2)cc1OC (stereo not given)	31.5% [at 102 µM]	–
Cc1ccsc1C(=O)NCCc1ccco1	-0.499% [at 12.7 µM]	–
CN(Cc1ccccc1)C(=O)c1cn(C)c2ccc(S(=O)(=O)N(C)C3CCCCC3)cc2c1=O	-1.49%	–
CC1(C)NC(=O)N(CCOc2cccc(Oc3ccccc3)c2)C1=O	2.99%	–
Nc1nonc1-n1nnc(C(=O)N/N=C/c2c[nH]c3ccccc23)c1-c1ccccc1	96.6% [at 102 µM]	–
Cc1cc([N+](=O)[O-])nn1Cc1ccc(F)cc1	8.26% [at 102 µM]	–

Reference: PubChem BioAssay AID504332 (National Center for Advancing Translational Sciences (NCATS), 2011)
